Reference: PubChem BioAssay (NCI)
This is part of a sample that, as a whole, favours compounds with a hit. Of some 83,000 tested, about 20% had one in any assay.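 Single-dose data. Exposure time 48 hours. Values below 10 considered active.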 A number with no mark means an inactive call. Activity calls are given as the source filed them.

tested on: SF-539 CNS; test: NCI-60 one-dose screen, 48 h (100 = growth as untreated, 0 = no growth, -100 = all killed); conditions: 10 µM

Compound | growth
COc1ccc(/C=C/C(=O)c2ccc(NC(=O)CN3C(=O)NC(C)(c4ccccc4)C3=O)cc2)cc1 (stereo not given) | 80%
Cc1ccc(C(C)C)cc1NC(=O)c1ccccc1O | 49.5%
CC1(c2ccccc2)NC(=O)N(CC(=O)Nc2ccc(C(=O)/C=C/c3ccc(Br)cc3)cc2)C1=O (stereo not given) | 39.9%
C=C[C@@]12CN3CC[C@]1(O)[C@@](C(=O)OC)(CO2)c1[nH]c2ccccc2c1C3 | 71.9%
COc1ccc(/C=C/C(=O)c2ccc(S(=O)(=O)NCCNc3nc(Nc4ccc(F)cc4)nc(N(C)C)n3)cc2)cc1 | 41.7%
O=c1oc2ccccc2cc1-c1csc(N=Nc2c(O)[nH]c3ccc(Br)cc23)n1 | 35.6%
O=C(CSc1nnc(-c2c[nH]c3ccccc23)n1-c1ccccc1)Nc1ccc(C(=O)/C=C/c2ccccc2Cl)cc1 | 42.6%
O=C(NO)c1ccc(-c2nc3ccc4[nH]ncc4c3c3c2CCCC3)cc1 | -97.4% (active)
CS(=O)(=O)Nc1ccc(-c2ccc3c(c2)ncn3-c2ccc(NC(=O)Nc3ccc(Br)cc3)cc2)cc1 | -34.5% (active)
O=C(CS(=O)(=O)c1oc(-c2ccc(Cl)cc2)nc1S(=O)(=O)c1ccc(Cl)cc1)N1CCOCC1 | 21.5%
COc1cc(-c2nc3cc(Cl)c(Cl)cc3[nH]2)ccc1OCc1nnc(-c2ccc(Br)cc2)o1 | -92.4% (active)
COc1cccc(C(N)=Nc2ccc(OCCCCCCn3cncn3)cc2)c1 | -31.3% (active)
COc1cc2c3c(n(CCCn4ccnc4)c(=O)c2cc1OC)-c1nc2c(cc1C3=O)OCO2 | -10.1% (active)
Cc1ccc(/C=C/C(=O)c2ccc(NC(=O)CSc3nnc(-c4c[nH]c5ccccc45)n3-c3ccccc3)cc2)cc1 | 7.12% (active)
O=C(CSc1nnc(-c2ccc3nc(-c4ccccc4)[nH]c3c2)o1)Nc1ccc(Br)cc1 | 8.7% (active)
O=C(CNc1nc(-c2ccccc2)cs1)Nc1ccccc1 | -93.7% (active)
O=C(/C=C/Nc1ccc(F)cc1F)c1ccc2c(c1)Nc1ccccc1S2 | 62.4%
COc1cc(Cn2c(C(F)(F)F)cc3c(Cl)ncnc32)ccn1 | 59.9%
COc1ccc(-c2cc(C(=O)N=Nc3c(O)[nH]c4ccc(F)cc34)c3ccccc3n2)cc1 | 39.5%

Compound | growth
O=C(Nc1ccccc1)Nc1nc2ccccc2s1 | 88.6%
O=C(CSc1nnc(-c2ccc3nc(-c4ccccc4)[nH]c3c2)o1)Nc1ccc(Cl)cc1 | 23.4%
CCOc1ccc(Nc2nc3ccccc3nc2Nc2ccc(OCC)cc2)cc1 | 80.8%
CNC(=O)c1cc(-c2ccc(NC(=O)Nc3ccc(C)cc3)cc2)nc2cccnc12 | 99%
Cc1ccc(C(=O)Nc2ccc(-n3c(C)nc4c(cnn4-c4ccccc4)c3=O)cc2)cc1 | 81.4%
COc1ccc(-c2cc(-c3cc(C(=O)c4ccccc4)n4ccc(C)cc34)nc(N)c2C#N)cc1 | 7.52% (active)
C[C@H]1[C@H](C)CC[C@]2(COC(=O)CCC(=O)NCC#CCN3CCNCC3)CC[C@]3(C)C(=CC[C@@H]4[C@@]5(C)CCCNC(C)(C)[C@@H]5CC[C@]43C)[C@H]12 | 41.9%
O=c1[nH]c2ccc(Cl)cc2cc1CSc1ccc(Nc2nccc(-c3ccc(Cl)cc3)n2)cc1 | 45.7%
COc1ccc(-c2cc(C(=O)N=Nc3c(O)[nH]c4ccccc34)c3ccccc3n2)cc1 | -76% (active)
COc1ccc(-c2nc(S(=O)(=O)c3ccc(C)cc3)c(S(=O)(=O)CC(=O)N(C)Cc3ccccc3)o2)cc1 | 36.8%
COc1ccc(C(C)=C(c2ccc(OCCCN(C)C)cc2)c2ccc(OCCCN(C)C)cc2)cc1 | -99.5% (active)
COc1cc2c3c(n(CCCNCCO)c(=O)c2cc1OC)-c1nc2c(cc1C3=O)OCO2 | -57.1% (active)
c1ccc(C(=C(c2ccc(OCCN3CCCCC3)cc2)c2ccc(OCCN3CCCCC3)cc2)C2CCCC2)cc1 | -96.4% (active)
O=C(CSc1nnc(-c2c[nH]c3ccccc23)n1-c1ccccc1)Nc1ccc(C(=O)/C=C/c2ccc(Cl)cc2)cc1 | 63.9%
COc1cnc2c(c1)C(=O)c1c-2n(CCCNC(C)C)c(=O)c2cc(OC)c(OC)cc12 | -63% (active)
COc1ccc(NC(=O)CSc2nnc(-c3ccc4nc(-c5ccc(Cl)cc5)[nH]c4c3)o2)cc1 | 50.5%
CN(CCO)c1oc(-c2ccccc2)nc1[P+](c1ccccc1)(c1ccccc1)c1ccccc1 | 8.12% (active)
CN1CCc2c(sc3ncnc(N/N=C/c4ccc5ccccc5c4)c23)C1 | 29.1%

tested on: UACC-257 melanoma; test: as above; conditions: 10 µM

Compound | growth
COc1ccc(/C=C/C(=O)c2ccc(NC(=O)CN3C(=O)NC(C)(c4ccccc4)C3=O)cc2)cc1 (stereo not given) | 92.4%
Cc1ccc(C(C)C)cc1NC(=O)c1ccccc1O | 29%
CC1(c2ccccc2)NC(=O)N(CC(=O)Nc2ccc(C(=O)/C=C/c3ccc(Br)cc3)cc2)C1=O (stereo not given) | 48.4%
C=C[C@@]12CN3CC[C@]1(O)[C@@](C(=O)OC)(CO2)c1[nH]c2ccccc2c1C3 | 49.7%
COc1ccc(/C=C/C(=O)c2ccc(S(=O)(=O)NCCNc3nc(Nc4ccc(F)cc4)nc(N(C)C)n3)cc2)cc1 | 47.9%
O=c1oc2ccccc2cc1-c1csc(N=Nc2c(O)[nH]c3ccc(Br)cc23)n1 | 105%
O=C(CSc1nnc(-c2c[nH]c3ccccc23)n1-c1ccccc1)Nc1ccc(C(=O)/C=C/c2ccccc2Cl)cc1 | 107%
O=C(NO)c1ccc(-c2nc3ccc4[nH]ncc4c3c3c2CCCC3)cc1 | -18.8% (active)
CS(=O)(=O)Nc1ccc(-c2ccc3c(c2)ncn3-c2ccc(NC(=O)Nc3ccc(Br)cc3)cc2)cc1 | -16.9% (active)
O=C(CS(=O)(=O)c1oc(-c2ccc(Cl)cc2)nc1S(=O)(=O)c1ccc(Cl)cc1)N1CCOCC1 | 73.9%
COc1cc(-c2nc3cc(Cl)c(Cl)cc3[nH]2)ccc1OCc1nnc(-c2ccc(Br)cc2)o1 | 4.56% (active)
COc1cccc(C(N)=Nc2ccc(OCCCCCCn3cncn3)cc2)c1 | 56%
COc1cc2c3c(n(CCCn4ccnc4)c(=O)c2cc1OC)-c1nc2c(cc1C3=O)OCO2 | 66%
Cc1ccc(/C=C/C(=O)c2ccc(NC(=O)CSc3nnc(-c4c[nH]c5ccccc45)n3-c3ccccc3)cc2)cc1 | 111%
O=C(CSc1nnc(-c2ccc3nc(-c4ccccc4)[nH]c3c2)o1)Nc1ccc(Br)cc1 | 98.8%
O=C(CNc1nc(-c2ccccc2)cs1)Nc1ccccc1 | -14.3% (active)
O=C(/C=C/Nc1ccc(F)cc1F)c1ccc2c(c1)Nc1ccccc1S2 | 88.2%
COc1cc(Cn2c(C(F)(F)F)cc3c(Cl)ncnc32)ccn1 | 30.1%
COc1ccc(-c2cc(C(=O)N=Nc3c(O)[nH]c4ccc(F)cc34)c3ccccc3n2)cc1 | 109%

Compound | growth
O=C(Nc1ccccc1)Nc1nc2ccccc2s1 | 20.8%
O=C(CSc1nnc(-c2ccc3nc(-c4ccccc4)[nH]c3c2)o1)Nc1ccc(Cl)cc1 | 75.3%
CCOc1ccc(Nc2nc3ccccc3nc2Nc2ccc(OCC)cc2)cc1 | 75%
CNC(=O)c1cc(-c2ccc(NC(=O)Nc3ccc(C)cc3)cc2)nc2cccnc12 | 123%
NC(=Nc1ccc(OCCCCCCCCn2ccnn2)cc1)c1ccccc1 | 50.8%
Cc1ccc(C(=O)Nc2ccc(-n3c(C)nc4c(cnn4-c4ccccc4)c3=O)cc2)cc1 | 42%
COc1ccc(-c2cc(-c3cc(C(=O)c4ccccc4)n4ccc(C)cc34)nc(N)c2C#N)cc1 | 84.4%
C[C@H]1[C@H](C)CC[C@]2(COC(=O)CCC(=O)NCC#CCN3CCNCC3)CC[C@]3(C)C(=CC[C@@H]4[C@@]5(C)CCCNC(C)(C)[C@@H]5CC[C@]43C)[C@H]12 | 26.3%
O=c1[nH]c2ccc(Cl)cc2cc1CSc1ccc(Nc2nccc(-c3ccc(Cl)cc3)n2)cc1 | 96.9%
COc1ccc(-c2cc(C(=O)N=Nc3c(O)[nH]c4ccccc34)c3ccccc3n2)cc1 | 47.8%
COc1ccc(-c2nc(S(=O)(=O)c3ccc(C)cc3)c(S(=O)(=O)CC(=O)N(C)Cc3ccccc3)o2)cc1 | 67.9%
COc1ccc(C(C)=C(c2ccc(OCCCN(C)C)cc2)c2ccc(OCCCN(C)C)cc2)cc1 | -96.1% (active)
COc1cc2c3c(n(CCCNCCO)c(=O)c2cc1OC)-c1nc2c(cc1C3=O)OCO2 | 80.2%
c1ccc(C(=C(c2ccc(OCCN3CCCCC3)cc2)c2ccc(OCCN3CCCCC3)cc2)C2CCCC2)cc1 | -34.2% (active)
O=C(CSc1nnc(-c2c[nH]c3ccccc23)n1-c1ccccc1)Nc1ccc(C(=O)/C=C/c2ccc(Cl)cc2)cc1 | 104%
COc1cnc2c(c1)C(=O)c1c-2n(CCCNC(C)C)c(=O)c2cc(OC)c(OC)cc12 | 90.1%
COc1ccc(NC(=O)CSc2nnc(-c3ccc4nc(-c5ccc(Cl)cc5)[nH]c4c3)o2)cc1 | 71.5%
CN(CCO)c1oc(-c2ccccc2)nc1[P+](c1ccccc1)(c1ccccc1)c1ccccc1 | -3.98% (active)
CN1CCc2c(sc3ncnc(N/N=C/c4ccc5ccccc5c4)c23)C1 | 107%
